In ChEMBL document CHEMBL1157539, “Thousands of chemical starting points for antimalarial lead identification” (Nature, 2010):

test system: Plasmodium falciparum; experiment: GSK_TCMDC: Inhibition of Plasmodium falciparum 3D7 in whole red blood cells, using parasite LDH activity as an index of growth. Test compounds present at 2uM; type: functional

| SMILES | Inhibition [%] |
| --- | --- |
| Cc1ccc(N2C(N)=NC(N)=NC2c2ccccc2)cc1.Cl (stereo unspecified) | 94 |
| Br.Oc1ccc(CCNCCCCCCNCCc2ccc(Cl)cc2)c(Cl)c1O | 100 |
| CCc1ccc(NC(=O)N(CCCn2ccnc2)Cc2csc(-c3ccc(CNCc4ccccc4)cc3)n2)cc1.O=C(O)C(F)(F)F | 100 |
| O=C(Cc1ccc(NC(=O)c2ccc(O)c(-c3ccc(Cl)c(Cl)c3)c2)cc1)NCCN1CCCCC1 | 95 |
| Cc1ccc(S(=O)(=O)N2CCCN(C(=O)c3cc(-c4ccccc4)[nH]n3)CC2)cc1 | 96 |
| Cc1cc(N[C@@H](Cc2ccccc2)C(=O)NC2CCCC2)nc(Nc2ccccc2)n1.O=C(O)C(F)(F)F | 100 |
| CS(=O)(=O)CCNCc1nc(-c2ccc3c(Nc4ccc(F)c(O)c4)ccnc3c2)cs1 | 95 |
| Cc1cccc2nc(-c3ccc(-c4cccc(C(=O)NCCc5cn(C)cn5)c4)s3)[nH]c12 | 92 |
| O=C(NCCCCN1CCC(c2ccc(Br)cc2)CC1)c1ccc(NC(=O)c2ccc(Cl)cc2)cc1 | 100 |
| CCC(c1ccccc1)c1nn2c(-c3cccs3)nnc2s1 (stereo unspecified) | 97 |
| COc1ccccc1CCNc1ncnc2c1[nH]c1ccc(F)cc12 | 95 |
| Cc1n[nH]c2cc(Nc3ccnc(Nc4cccc(CN5CCOCC5)c4)n3)ccc12 | 83 |
| Cn1cnc(CCNC(=O)c2cccc(-c3cccc(-c4nc5cc(C(F)(F)F)ccc5[nH]4)c3)c2)c1 | 100 |
| Br.CC1(C)NC(N)=NC(=N)N1OCCOc1ccc2ccccc2c1 | 93 |
| CN(C)CCCN1C(=O)c2[nH]nc(-c3ccc(Cl)cc3O)c2C1c1ccc(Cl)cc1 (stereo unspecified) | 99 |
| O=C(NCc1ccc(Cl)cc1)c1ccc(CN2CCCN(CC3CCCCC3)CC2)cc1.O=C(O)C(F)(F)F | 84 |
| Cc1c(C)c2c(c(C)c1O)CC[C@](C)(C(=O)N1CCC(CCN3CCC(c4c[nH]c5ccccc45)CC3)CC1)O2 | 99 |
| O=C(Nc1ccc(OC2CCN(Cc3ccsc3)C2)c(Cl)c1)c1cccs1.O=C(O)C(F)(F)F (stereo unspecified) | 91 |
| CCCCCCCCNc1c2ccc(Cl)cc2nc2ccc(OC)cc12.Cl | 89 |
| NCC1CCCN1Cc1cccc(-c2ccc(-c3nc4cc(C(F)(F)F)ccc4[nH]3)cc2)c1.O=C(O)C(F)(F)F (stereo unspecified) | 100 |
| Cc1noc(C)c1-c1cccc(CNCc2cccc(-c3ccc(-c4nc5ccccc5[nH]4)cc3)c2)c1.O=C(O)C(F)(F)F | 100 |
| Cc1cccc2nc(-c3cccc(-c4ccc(NC(=O)NCc5ccccc5)cc4)c3)[nH]c12 | 100 |
| CCc1cn2c3c(cc(C(=O)N[C@@H](Cc4ccccc4)[C@H](O)CNC(C)(C)CCCC(C)C)cc13)N(C)S(=O)(=O)C2.O=CO | 98 |
| Cc1noc(C)c1CN1Cc2ccccc2OC2(CCN(Cc3c[nH]c4cnccc34)CC2)C1.O=C(O)C(F)(F)F | 89 |
| COc1cccc(CCNc2nc(NCc3ccccc3)c3cc(OC)c(OC)cc3n2)c1 | 100 |
| CCc1cn2c3c(cc(C(=O)N[C@@H](Cc4ccccc4)[C@H](O)CNC4CC4)cc13)N(CC)S(=O)(=O)CC2.O=CO | 98 |
